Laboratory results published in ChEMBL document CHEMBL3988442, “University of Dundee, Small-Polar-MMV Screening Library” (2021).

Each compound was assayed against AMP-activated protein kinase, AMPK (Homo sapiens) (UniProt P54646+O43741+P54619+Q9UGJ0+Q9Y478+Q13131+Q9UGI9) (assay: AMP-dependent Kinase enzyme assay. An in vitro enzyme assay that detects ADP turnover that is directly proportional to AMPK activity. This uses naive AMPK that is activated during the assay with MK-8722). Details: 30 µM.
Assay type: functional
Parameters: scale not given: direction of the effect not stated beside the values

Q: CC(C)Cn1cc(NC(=O)c2cccc(N(C)C)c2)cn1 was tested. Which Percent Effect did it give?
A: 1.9%

Q: With N#CC1(NC(=O)CN2CCc3c(ncn3C3CC3)C2)CCCC1 as the compound, how does the Percent Effect read?
A: -7.46%

Q: COc1ccc(OCc2noc(CN(C)C3CCS(=O)(=O)C3)n2)cc1 (stereo not given) was tested. Which Percent Effect did it give?
A: -2.23%

Q: With Cc1nn(C)c2nc(N3CCCCC3c3ccc(F)cc3)sc12 (stereo not given) as the compound, how does the Percent Effect read?
A: 3.9%

Q: For CCn1cnnc1CCNc1nc(C)cc(C)c1C#N, which Percent Effect is on record?
A: -7.29%

Q: How did the Percent Effect turn out when CCOC(=O)c1ccc(S(=O)(=O)NCC(CC)N2CCCC2)cc1 (stereo not given) was run?
A: -6.04%

Q: With COC1CCN(c2ccc(F)cc2CN(C)S(C)(=O)=O)CC1 as the compound, how does the Percent Effect read?
A: 6.29%

Q: With Cc1cc(NCCc2nc(C)cs2)nc(-c2cccnc2)n1 as the compound, how does the Percent Effect read?
A: 5.81%

Q: Which Percent Effect does the source give for CC1(C)OC(=O)N(CC(=O)N2CCC(c3ccccc3F)C2)C1=O (stereo not given) here?
A: 12.7%

Q: CC(C)(C)C(=O)N1CCCC1c1cc(CO)[nH]n1 (stereo not given) was tested. Which Percent Effect did it give?
A: 14.4%

Q: With COc1c(C2CCCN2C(=O)c2ccc(C(N)=O)s2)c(C)nn1C (stereo not given) as the compound, how does the Percent Effect read?
A: -4.26%

Q: How did the Percent Effect turn out when CCN1CC2(CCN(CC3COCCO3)CC2)OC1=O (stereo not given) was run?
A: -1.21%

Q: For O=C(CNC1(CCO)CCOCC1)Nc1ccc(F)cc1F, which Percent Effect is on record?
A: -0.128%

Q: Which Percent Effect does the source give for COc1cccc(Cn2ncnc2CCC(C)N2CCN(C)CC2)c1 (stereo not given) here?
A: -1.98%

Q: Which Percent Effect does the source give for Cc1c(NC(=O)N(C)CCn2cnnc2)cccc1OC1CCCC1 here?
A: -2.5%

Q: With CCN1CCC(CC(=O)NCCc2nc(N)cc(O)n2)CC1 as the compound, how does the Percent Effect read?
A: 0.153%

Q: Cn1ccc(C(=O)N2CCCC2c2cc(CCO)[nH]n2)n1 (stereo not given) was tested. Which Percent Effect did it give?
A: 21.2%

Q: O=C(C1CC(c2cccc(F)c2)=NO1)N1CCc2ccccc21 (stereo not given) was tested. Which Percent Effect did it give?
A: 13.6%

Q: With FC(F)(F)c1cc(C2CCCN(Cc3cccnc3)C2)n[nH]1 (stereo not given) as the compound, how does the Percent Effect read?
A: 5.52%

Q: How did the Percent Effect turn out when Cc1ccc(OCCN(C)C2CCOC2=O)cc1 (stereo not given) was run?
A: 0.0432%
